This is an account of results in PubChem BioAssay (EPA / NIEHS).

Activity calls are given as the source filed them. How the source made its calls: active means hit-call score of the fitted dose curve at least 0.9, where 1 is the maximum; inactive means score below 0.9.

Assay [1] is described as follows: ATG_DR4_LXR_CIS: Attagene CIS-FACTORIAL HepG2 Assay for human Liver X Receptor (LXR), DR4 submotif (AID 2282929). As to conditions: HepG2 Attagene DR4 cis-reporter, mRNA transcription; actives raise or lower the signal. In outline:
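DR4 cis-reporter in HepG2, 24 h exposure. Detection: RT-PCR, 6-FAM labelling, CE fragment analysis. Endpoint fitted bidirectionally, DMSO = baseline.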

Assay [2] concerns the target Aryl hydrocarbon receptor (Homo sapiens) (UniProt P35869). Description: ATG_Ahr_CIS: Attagene CIS-FACTORIAL HepG2 Assay for human Aryl Hydrocarbon Receptor (Ahr) (AID 2282930). Conditions: HepG2 AhR cis-factorial reporter transcription; actives raise or lower the signal. In outline: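 HepG2 cells transiently transfected with cis-element-driven multiplexed reporter transcription units; endogenous transcription factor activity measured as reporter mRNA 24 h after dosing. RT-PCR, 6-FAM labelling, HpaI digestion, capillary electrophoresis; bidirectional fitting versus DMSO baseline.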

A short description of assay [3]: ATG_AP_1_CIS: Attagene CIS-FACTORIAL HepG2 Assay for human Activator Protein 1 (AP-1) (AID 2282931). Conditions: HepG2 Attagene cis-factorial AP-1 reporter mRNA; actives raise or lower the signal. A digest of the protocol:
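Cis-regulated reporter units transiently expressed in HepG2 report endogenous transcription-factor activity. Signal: reporter mRNA at 24 h, via RT-PCR and fluorescent capillary electrophoresis. Endpoint derived by bidirectional fitting, DMSO as negative control.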

The nature of assay [4]: ATG_AP_2_CIS: Attagene CIS-FACTORIAL HepG2 Assay for human Activator Protein 2 (AP-2) (AID 2282932). As to conditions: HepG2 AP-2 cis-reporter, Attagene transcription factor profiling; actives raise or lower the signal. A digest of the protocol: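 Cells (HepG2) transfected with promoter-driven reporter constructs, treated 24 h. Total RNA reverse-transcribed, reporter cDNA PCR-amplified, FAM-labelled by primer extension, digested, resolved by capillary electrophoresis. Activity fitted both directions versus DMSO.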

A short description of assay [5]: ATG_BRE_CIS: Attagene CIS-FACTORIAL HepG2 Assay for human Bone Morphogenetic Protein (BMP) Response Element (BRE) (AID 2282933). As to conditions: HepG2 BMP response element reporter, Attagene transcription factor profiling; actives raise or lower the signal. In outline: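 A HepG2 multiplex reporter system measured inducible reporter mRNA 24 h post-dosing. Detection: RT-PCR, 6-FAM primer extension, HpaI digestion, capillary electrophoresis. Activity fitted bidirectionally relative to DMSO.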

For assay [6], the target named is Retinoic acid receptor alpha (Homo sapiens) (UniProt P10276). Briefly: ATG_DR5_RAR_CIS: Attagene CIS-FACTORIAL HepG2 Assay for human Retinoic Acid Receptor Alpha (RARE), DR5 submotif (AID 2282934).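 On AC50: reporter responds to endogenous RAR alpha beta and gamma in HepG2 not RARA alone.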 Conditions: HepG2 Attagene cis-factorial RARE DR5 reporter, mRNA; actives raise or lower the signal. A digest of the protocol: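 HepG2 cells transiently transfected with multiplexed reporter units under cis (DR5 RARE) promoters, so endogenous transcription factor activity is measured. After 24 h compound exposure, reporter mRNA is quantified by RT-PCR with fluorescent labelling and capillary electrophoresis; bidirectional fitting versus DMSO.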

A short description of assay [7]: ATG_E_Box_CIS: Attagene CIS-FACTORIAL HepG2 Assay for human Enhancer Box (E-box) (AID 2282936). Conditions: HepG2 E-box cis-reporter transcription, actives raise or lower the signal. A digest of the protocol:
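Endogenous transcription factor activity was sensed in human HepG2 liver cells through transfected cis-promoter reporter units. After 24 h of dosing, total RNA was reverse-transcribed and reporter cDNA resolved by capillary electrophoresis.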

The nature of assay [8]: ATG_M_61_CIS: Attagene CIS-FACTORIAL HepG2 Assay for M61 Transcription Factor (Internal Marker) (AID 2282937). As to conditions: HepG2 Attagene CIS-FACTORIAL M61 internal marker reporter; actives raise or lower the signal. In outline:
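Background-control endpoint: HepG2 cells with cis-regulated reporter constructs, 24 h exposure, reporter mRNA detected via fluorescent primer extension and capillary electrophoresis; values from bidirectional fitting with DMSO baseline.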

Assay [9] can be described thus: ATG_EGR_CIS: Attagene CIS-FACTORIAL HepG2 Assay for human Early Growth Response 1 (EGR1) (AID 2282938). Conditions: HepG2 Attagene CIS-FACTORIAL EGR reporter mRNA; actives raise or lower the signal. A digest of the protocol: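 Endpoint derived by bidirectional fitting versus DMSO vehicle. Method: cis-promoter reporter units transfected into HepG2, 24 h dosing, RNA isolation, RT-PCR with 6-FAM primer extension and HpaI digestion, then capillary electrophoresis fluorescence detection.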

A short description of assay [10]: ATG_M_19_CIS: Attagene CIS-FACTORIAL HepG2 Assay for M19 Transcription Factor (Internal Marker) (AID 2282939). As to conditions: HepG2 Attagene CIS-FACTORIAL M19 internal marker reporter; actives raise or lower the signal. A digest of the protocol:
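Chemical-treated HepG2 (24 h) with MRTU constructs; reporter transcripts detected by fluorescent RT-PCR fragment analysis on capillary electrophoresis. Internal background marker, DMSO as baseline.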

Assay [11] can be described thus: ATG_ERE_CIS: Attagene CIS-FACTORIAL HepG2 Assay for Estrogen Response Element (ERE) (AID 2282940). Conditions: HepG2 ERE cis-reporter, Attagene RNA transcript; actives raise or lower the signal. In outline:
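Human liver cells (HepG2) bearing transiently transfected, promoter-regulated reporter units were exposed 24 h. Reporter mRNA induction was detected by capillary electrophoresis of labelled RT-PCR products and fitted bidirectionally to DMSO.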

Assay [12] in a line: ATG_Ets_CIS: Attagene CIS-FACTORIAL HepG2 Assay for human Erythroblast Transformation Specific (ETS) (AID 2282941). As to conditions: HepG2 ETS cis-reporter transcription, actives raise or lower the signal. In outline:
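RT-PCR/capillary electrophoresis fluorescence read-out of reporter mRNA; HepG2 transient multi-reporter transfection; 24 h compound exposure; gain or loss of signal fitted bidirectionally relative to DMSO.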

Assay [13] addresses Hepatocyte nuclear factor 3-beta (Homo sapiens) (UniProt Q9Y261). Briefly: ATG_FoxA2_CIS: Attagene CIS-FACTORIAL HepG2 Assay for human Forkhead box A2 (FOXA2) (AID 2282942). Conditions: HepG2 cis-reporter transcription factor activity, 24 h; actives raise or lower the signal. In outline: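 Measured: reporter mRNA induction or loss in HepG2 transiently carrying multiple cis-regulated reporter units, 24 h after dosing. Quantified by RT-PCR plus capillary electrophoresis, normalised to DMSO.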

A short description of assay [14]: ATG_FoxO_CIS: Attagene CIS-FACTORIAL HepG2 Assay for human Forkhead box O (FoxO) (AID 2282943). Conditions: HepG2 Attagene cis-reporter, FoxO element, mRNA; actives raise or lower the signal. A digest of the protocol:
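HepG2 cells transiently transfected with cis-promoter-driven multiple reporter transcription units; 24 h after chemical dosing, reporter mRNA quantified by RT-PCR, fluorescent primer extension, HpaI digestion and capillary electrophoresis. Bidirectional fitting versus DMSO baseline.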

Assay [15] can be described thus: ATG_GATA_CIS: Attagene CIS-FACTORIAL HepG2 Assay for human GATA Binding Protein (AID 2282944). As to conditions: HepG2 GATA cis-element reporter, Attagene multiplex mRNA; actives raise or lower the signal. A digest of the protocol: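 Transfected cis-reporter HepG2 cells were treated with chemicals for 24 hours. Total RNA was then converted to cDNA, amplified with reporter-specific primers and analysed by fluorescent capillary electrophoresis, using DMSO-treated wells as baseline.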

A short description of assay [16]: ATG_GLI_CIS: Attagene CIS-FACTORIAL HepG2 Assay for human Zinc Finger Protein GLI1 (AID 2282945). As to conditions: HepG2, Attagene cis-factorial reporter mRNA, GLI element; actives raise or lower the signal. A digest of the protocol: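 HepG2 cells transiently transfected with cis-promoter multiplexed reporter units report endogenous transcription factor activity. After 24 h chemical exposure, reporter mRNA was quantified by RT-PCR, 6-FAM labelling, HpaI digestion and capillary electrophoresis, with bidirectional fitting against DMSO.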

Assay [17] in a line: ATG_GRE_CIS: Attagene CIS-FACTORIAL HepG2 Assay for human Glucocorticoid Response Elements (GRE) (AID 2282947). Conditions: HepG2 GRE cis-reporter, Attagene multiplex mRNA; actives raise or lower the signal. In outline:
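Cells (HepG2) bearing transfected cis-promoter reporter transcription units were treated with chemical for 24 hours. Reporter mRNA was measured via RT-PCR with capillary electrophoresis, and activity was fitted in both directions relative to DMSO.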

Assay [18] can be described thus: ATG_ISRE_CIS: Attagene CIS-FACTORIAL HepG2 Assay for human Interferon Regulatory Factor 1 (IRF1) binding to an Interferon-Stimulated Response Element (ISRE) (AID 2282948). As to conditions: HepG2 ISRE cis-reporter (Attagene), mRNA transcription readout; actives raise or lower the signal. A digest of the protocol: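 Read-out: fluorescent RT-PCR products resolved by capillary electrophoresis, reporting endogenous transcription factor activity via ISRE-driven reporter mRNA in transfected HepG2 cells dosed for 24 h; gain or loss fitted relative to DMSO.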

Assay [19] deals with Bile acid receptor (Homo sapiens) (UniProt Q96RI1). Briefly: ATG_IR1_CIS: Attagene CIS-FACTORIAL HepG2 Assay for human Nuclear Receptor Subfamily 1 Group H Member 4 (NR1H4), IR1 submotif (AID 2282946). Conditions: IR1 reporter transcription, actives raise or lower the signal. In outline:
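Readout: reporter transcript levels by RT-PCR with fluorescent capillary electrophoresis, from HepG2 cells transiently transfected with multiplexed cis-regulated reporters and dosed 24 h. Gain- or loss-of-signal fitted versus DMSO negative control.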

Chain of Retinoic acid receptor alpha (Homo sapiens) (P10276 whole entry, looked up): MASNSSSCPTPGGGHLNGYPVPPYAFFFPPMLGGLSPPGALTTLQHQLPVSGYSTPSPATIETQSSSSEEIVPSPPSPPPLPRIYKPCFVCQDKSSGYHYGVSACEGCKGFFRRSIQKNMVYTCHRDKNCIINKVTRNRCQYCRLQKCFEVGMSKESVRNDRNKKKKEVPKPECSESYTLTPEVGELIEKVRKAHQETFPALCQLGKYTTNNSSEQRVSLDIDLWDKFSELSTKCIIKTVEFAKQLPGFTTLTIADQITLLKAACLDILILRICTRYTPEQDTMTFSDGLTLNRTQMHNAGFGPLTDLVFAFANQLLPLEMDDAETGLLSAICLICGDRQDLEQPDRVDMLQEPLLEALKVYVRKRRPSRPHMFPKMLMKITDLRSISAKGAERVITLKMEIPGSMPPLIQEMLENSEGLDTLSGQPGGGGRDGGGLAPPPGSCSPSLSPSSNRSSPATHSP
Chain of Bile acid receptor (Homo sapiens) (Q96RI1 whole entry, looked up): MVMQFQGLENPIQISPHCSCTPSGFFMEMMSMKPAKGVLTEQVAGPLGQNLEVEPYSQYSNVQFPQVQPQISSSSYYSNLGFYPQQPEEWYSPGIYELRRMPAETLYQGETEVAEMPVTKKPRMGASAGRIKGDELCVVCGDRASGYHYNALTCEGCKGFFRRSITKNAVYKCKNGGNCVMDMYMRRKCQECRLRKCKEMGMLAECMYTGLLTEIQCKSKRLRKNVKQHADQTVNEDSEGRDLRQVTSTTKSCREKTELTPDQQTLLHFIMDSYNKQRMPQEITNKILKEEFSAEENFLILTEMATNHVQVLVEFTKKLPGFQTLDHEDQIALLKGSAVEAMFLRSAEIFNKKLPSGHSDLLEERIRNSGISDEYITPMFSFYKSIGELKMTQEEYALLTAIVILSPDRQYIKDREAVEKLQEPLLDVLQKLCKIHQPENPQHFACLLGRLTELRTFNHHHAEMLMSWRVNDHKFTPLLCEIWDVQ
Chain of Aryl hydrocarbon receptor (Homo sapiens) (P35869 whole entry, looked up): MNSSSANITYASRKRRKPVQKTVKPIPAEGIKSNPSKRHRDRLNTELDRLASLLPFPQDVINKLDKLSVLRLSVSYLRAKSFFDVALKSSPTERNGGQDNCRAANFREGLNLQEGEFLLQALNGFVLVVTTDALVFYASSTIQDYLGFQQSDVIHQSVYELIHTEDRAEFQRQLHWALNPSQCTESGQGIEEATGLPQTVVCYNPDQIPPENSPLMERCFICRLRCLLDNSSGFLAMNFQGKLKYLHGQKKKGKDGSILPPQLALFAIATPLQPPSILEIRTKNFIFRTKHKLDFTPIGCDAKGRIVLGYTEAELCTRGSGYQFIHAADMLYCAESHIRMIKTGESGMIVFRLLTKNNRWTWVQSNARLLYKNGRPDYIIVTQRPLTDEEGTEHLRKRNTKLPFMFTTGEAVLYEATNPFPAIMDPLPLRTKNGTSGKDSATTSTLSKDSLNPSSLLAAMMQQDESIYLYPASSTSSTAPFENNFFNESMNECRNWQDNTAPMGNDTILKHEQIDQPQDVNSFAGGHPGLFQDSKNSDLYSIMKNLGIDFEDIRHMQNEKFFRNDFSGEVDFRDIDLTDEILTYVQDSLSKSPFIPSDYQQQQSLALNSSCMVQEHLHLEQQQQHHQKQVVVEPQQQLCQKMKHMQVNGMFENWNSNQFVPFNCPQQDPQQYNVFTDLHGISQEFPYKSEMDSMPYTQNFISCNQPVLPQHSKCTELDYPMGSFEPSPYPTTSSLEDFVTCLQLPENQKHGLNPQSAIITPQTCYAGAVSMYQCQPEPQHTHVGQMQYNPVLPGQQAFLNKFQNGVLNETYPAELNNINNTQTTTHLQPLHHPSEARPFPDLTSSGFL
Chain of Hepatocyte nuclear factor 3-beta (Homo sapiens) (Q9Y261 whole entry, looked up): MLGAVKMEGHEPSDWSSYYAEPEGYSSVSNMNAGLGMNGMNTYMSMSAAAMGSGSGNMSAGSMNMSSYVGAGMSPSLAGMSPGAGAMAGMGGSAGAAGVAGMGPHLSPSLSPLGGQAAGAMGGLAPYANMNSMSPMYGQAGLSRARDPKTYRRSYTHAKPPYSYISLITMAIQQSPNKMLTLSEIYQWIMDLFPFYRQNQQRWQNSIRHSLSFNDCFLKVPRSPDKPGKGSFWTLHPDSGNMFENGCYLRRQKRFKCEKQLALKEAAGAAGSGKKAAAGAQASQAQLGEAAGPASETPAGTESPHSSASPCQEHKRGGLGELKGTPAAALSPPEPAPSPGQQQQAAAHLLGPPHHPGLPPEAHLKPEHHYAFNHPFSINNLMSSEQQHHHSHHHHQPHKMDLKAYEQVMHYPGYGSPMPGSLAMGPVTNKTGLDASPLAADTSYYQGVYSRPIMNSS

Broadly, the AC50 is the midpoint of the concentration-response curve, whichever way the signal moves. Regarding `CC(O)(CS(=O)(=O)c1ccc(F)cc1)C(=O)Nc1ccc(C#N)c(C(F)(F)F)c1` (stereo not drawn), the outcome in assay [1], in assay [2], in [3], in [4], in [6] and in [7] was inactive. Moreover, the compound was called inactive in assay [8], in assay [9], in assay [10], in [11], in [12] and in assay [13]. Further, the result in assay [14], in assay [15], in assay [16], in assay [17] and in assay [18] was inactive. Besides, in [5], the AC50 is 98500 nM (active).

Take `[Cl][Sn]([c]1ccccc1)([c]1ccccc1)[c]1ccccc1`: the AC50 is 670 nM (active) in assay [1]; 1090 nM (active) in assay [2]; 503 nM (active) in assay [4]; 227 nM (active) in assay [6]; 252 nM (active) in assay [7]; 257 nM (active) in assay [9]. Moreover, the concentration at half-maximal activity (AC50) in [11] is 14 nM (active); in [14], 308 nM (active); in [15], 1200 nM (active); in assay [16], 221 nM (active). Also, the compound was classed as inactive in [3], in assay [5], in assay [8], in [10], in [12] and in assay [13]. The result in [19] and in assay [18] was inactive.

In the case of `O=S1OC[C@@H]2[C@H](CO1)[C@]1(Cl)C(Cl)=C(Cl)[C@@]2(Cl)C1(Cl)Cl` (stereo partly drawn), the AC50 in assay [1] is 27100 nM (active); in [3], 100000 nM (active); in assay [11] it was 2770 nM (active). Moreover, the result in assay [2], in assay [4], in assay [5], in [6], in assay [7] and in [8] was inactive. For the same compound, the result in assay [10], in assay [13], in assay [14], in assay [15], in [16] and in assay [19] was inactive. The result in [17] and in assay [18] was inactive.

On to `O=C(NC(=O)c1c(F)cccc1F)Nc1ccc(Cl)cc1`, for which the compound was classed as inactive in assay [1], in assay [3], in [4], in assay [5], in assay [6] and in assay [7]. Moreover, the compound was classed as inactive in assay [8], in assay [9], in assay [10], in [11], in [12] and in assay [14]. Besides, the call in [15], in assay [16], in assay [19] and in [18] was inactive. The AC50 in assay [2] is 19600 nM (active).

Take `O=S(=O)(Oc1ccc(Cl)cc1)c1ccc(Cl)cc1`: the AC50 in [1] was 34900 nM (active); in [3], 32600 nM (active). The result in assay [2], in assay [4], in assay [5], in assay [6], in [7] and in [8] was inactive. Moreover, the call in [9], in [10], in assay [11], in [12], in assay [13] and in [14] was inactive. The compound was called inactive in assay [15], in [16] and in [18].

Consider `Oc1cccc(-c2ccccc2)c1`, for which the result in assay [1], in [2], in assay [4], in assay [6], in assay [7] and in [8] was inactive. In addition, the compound was called inactive in [9], in [10], in assay [12], in assay [13], in assay [14] and in assay [15]. For the same compound, the result in assay [16], in [19], in assay [17] and in assay [18] was inactive. In addition, the AC50 in assay [3] is 65100 nM (active); in [5], 73500 nM (active).

With `Cc1cc(Cl)ccc1O`, the call in assay [1], in assay [2], in assay [3], in [4], in assay [5] and in assay [6] was inactive. In addition, the outcome in assay [7], in assay [8], in assay [9], in assay [10], in [14] and in assay [15] was inactive. The compound was called inactive in [16], in [19] and in assay [18].

Regarding `NNCCO`, the compound was called inactive in assay [1], in assay [3], in assay [4], in assay [5], in [6] and in assay [7]. Moreover, the compound was classed as inactive in [8], in assay [9], in assay [10], in assay [12], in assay [13] and in assay [14]. Moreover, the outcome in [15], in assay [16], in [19] and in assay [18] was inactive. For the same compound, the figures for the AC50 in assay [2] and in assay [11] were 25700 nM (active) and 25400 nM (active), respectively.
